The sample as a whole holds a higher share of the strongest signals than the screen did.
Experiments:
Experiment in all cases: glycan array binding signal (z-score within array); higher = stronger binding
Conditions in all cases: glycan notation: IUPAC condensed, linker removed
Fuc(a1-2)Gal = target: Fuc(a1-2)Gal
Summary of the method: (§1)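 The binding signal is a Z-score computed within each array. Data were drawn from 3228 arrays in the Consortium for Functional Glycomics database, restricted to those with a known protein sequence. Scores were averaged over arrays of the same protein sequence at different concentrations or buffers, and over linkers, and negative values can be taken as non-binding.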

Fuc(a1-2)Gal(b1-3)GalNAc = target: Fuc(a1-2)Gal(b1-3)GalNAc
Summary of the method: as §1

[1] = target: Fuc(a1-2)Gal(b1-4)GlcNAc(b1-2)[Fuc(a1-2)Gal(b1-4)GlcNAc(b1-4)]Man(a1-3)[Fuc(a1-2)Gal(b1-4)GlcNAc(b1-2)Man(a1-6)]Man(b1-4)GlcNAc(b1-4)GlcNAc
Summary of the method: as §1

[2] = target: Fuc(a1-2)Gal(b1-4)GlcNAc6S
Summary of the method: as §1

[3] = target: Fuc(a1-2)Gal6S(b1-3)GlcNAc6S
Summary of the method: as §1

[4] = target: Fuc(a1-2)[Gal(a1-3)]Gal(b1-3)GlcNAc(b1-2)Man(a1-3)[Fuc(a1-2)[Gal(a1-3)]Gal(b1-3)GlcNAc(b1-2)Man(a1-6)]Man(b1-4)GlcNAc(b1-4)[Fuc(a1-6)]GlcNAc
Summary of the method: as §1

[5] = target: Fuc(a1-2)[Gal(a1-3)]Gal(b1-3)GlcNAc(b1-3)GalNAc
Summary of the method: as §1

[6] = target: Fuc(a1-2)[Gal(a1-4)]Gal(b1-4)GlcNAc
Summary of the method: as §1

[7] = target: Fuc(a1-2)[GalNAc(a1-3)]Gal(b1-4)[Fuc(a1-3)]GlcNAc(b1-3)GalNAc
Summary of the method: as §1

Fuc(b1-3)GlcNAc = target: Fuc(b1-3)GlcNAc
Summary of the method: as §1

Gal(a1-2)Gal = target: Gal(a1-2)Gal
Summary of the method: as §1

Gal(a1-3)Gal = target: Gal(a1-3)Gal
Summary of the method: as §1

Gal(a1-3)Gal(b1-4)GlcNAc = target: Gal(a1-3)Gal(b1-4)GlcNAc
Summary of the method: as §1

[8] = target: Gal(a1-3)[Gal(a1-4)]Gal(b1-4)GlcNAc
Summary of the method: as §1

[9] = target: Gal(a1-4)Gal(b1-3)GlcNAc(b1-2)Man(a1-3)[Gal(a1-4)Gal(b1-3)GlcNAc(b1-2)Man(a1-6)]Man(b1-4)GlcNAc(b1-4)GlcNAc
Summary of the method: as §1

Gal(b1-2)Gal = target: Gal(b1-2)Gal
Summary of the method: as §1

Gal(b1-3)Gal(b1-4)GlcNAc = target: Gal(b1-3)Gal(b1-4)GlcNAc
Summary of the method: as §1

Gal(b1-3)GalNAc = target: Gal(b1-3)GalNAc
Summary of the method: as §1

[10] = target: Gal(b1-3)GalNAc(a1-3)[Fuc(a1-2)]Gal(b1-4)GlcNAc
Summary of the method: as §1

[11] = target: Gal(b1-3)GalNAc(b1-4)Gal(b1-4)Glc
Summary of the method: as §1

[12] = target: Gal(b1-3)GlcNAc(b1-6)Gal(b1-4)GlcNAc
Summary of the method: as §1

Gal(b1-3)GlcNAc6S = target: Gal(b1-3)GlcNAc6S
Summary of the method: as §1

[13] = target: Gal(b1-3)[GlcNAc(b1-6)]GalNAc
Summary of the method: as §1

[14] = target: Gal(b1-4)GlcNAc(a1-6)Gal(b1-4)GlcNAc
Summary of the method: as §1

[15] = target: Gal(b1-4)GlcNAc(b1-2)Man(a1-3)[Gal(b1-4)GlcNAc(b1-2)Man(a1-6)][GlcNAc(b1-4)]Man(b1-4)GlcNAc(b1-4)[Fuc(a1-6)]GlcNAc
Summary of the method: as §1

[16] = target: Gal(b1-4)GlcNAc(b1-2)Man(a1-3)[Man(a1-6)]Man(b1-4)GlcNAc(b1-4)GlcNAc
Summary of the method: as §1

[17] = target: Gal(b1-4)GlcNAc(b1-3)Gal(b1-3)GlcNAc
Summary of the method: as §1

[18] = target: Gal(b1-4)GlcNAc(b1-3)Gal(b1-4)GlcNAc(b1-3)Gal(b1-4)GlcNAc(b1-3)Gal(b1-4)GlcNAc(b1-2)[Gal(b1-4)GlcNAc(b1-3)Gal(b1-4)GlcNAc(b1-3)Gal(b1-4)GlcNAc(b1-3)Gal(b1-4)GlcNAc(b1-6)]Man(a1-6)[Gal(b1-4)GlcNAc(b1-3)Gal(b1-4)GlcNAc(b1-3)Gal(b1-4)GlcNAc(b1-3)Gal(b1-4)GlcNAc(b1-2)Man(a1-3)]Man(b1-4)GlcNAc(b1-4)[Fuc(a1-6)]GlcNAc
Summary of the method: as §1

Gal6P(b1-4)GlcNAc = target: Gal6P(b1-4)GlcNAc
Summary of the method: as §1

Gal6S(b1-3)GlcNAc = target: Gal6S(b1-3)GlcNAc
Summary of the method: as §1

B1: VLRB.aGPA.23-GCN4-biotin (Petromyzon marinus) (protein)
chain: ACPSQCSCSGTEVNCAGKSLASVPAGIPTTTRVLYLNSNQITKLEPGVFDRLANLRELHLWGNQLVSLPPGVFDNLANLEKLWLNSNQLTSLPAGLFDRLVNLEHLGLCCMKLTELPSGAFDKLTRLKQLGLDQNQLKSIPDGAFARLPSLTHVWLHTNPWDCQCTDILYLSGWVAQHSSIVGEGWPWRHSPDSAKCSGTNTPVRAVTEASTSPSKCP
glycan array binding signal (z-score) (Fuc(a1-2)Gal): 13.2 | glycan array binding signal (z-score) (Fuc(a1-2)Gal(b1-3)GalNAc): 12.6 | glycan array binding signal (z-score) [1]: -0.082 | glycan array binding signal (z-score) [2]: -0.082 | glycan array binding signal (z-score) [3]: -0.055 | glycan array binding signal (z-score) [4]: -0.07 | glycan array binding signal (z-score) [5]: -0.083 | glycan array binding signal (z-score) [6]: -0.066 | glycan array binding signal (z-score) [7]: 0.368 | glycan array binding signal (z-score) (Fuc(b1-3)GlcNAc): -0.075 | glycan array binding signal (z-score) (Gal(a1-2)Gal): 0.157 | glycan array binding signal (z-score) (Gal(a1-3)Gal): -0.08 | glycan array binding signal (z-score) (Gal(a1-3)Gal(b1-4)GlcNAc): -0.079 | glycan array binding signal (z-score) [8]: -0.069 | glycan array binding signal (z-score) [9]: -0.073 | glycan array binding signal (z-score) (Gal(b1-2)Gal): 3.68 | glycan array binding signal (z-score) (Gal(b1-3)Gal(b1-4)GlcNAc): 0.046 | glycan array binding signal (z-score) (Gal(b1-3)GalNAc): 0.232 | glycan array binding signal (z-score) [10]: -0.083 | glycan array binding signal (z-score) [11]: 0.519 | glycan array binding signal (z-score) [12]: -0.077 | glycan array binding signal (z-score) (Gal(b1-3)GlcNAc6S): -0.09 | glycan array binding signal (z-score) [13]: -0.079 | glycan array binding signal (z-score) [14]: -0.077 | glycan array binding signal (z-score) [15]: -0.081 | glycan array binding signal (z-score) [16]: -0.076 | glycan array binding signal (z-score) [17]: -0.071 | glycan array binding signal (z-score) [18]: -0.071 | glycan array binding signal (z-score) (Gal6P(b1-4)GlcNAc): -0.084 | glycan array binding signal (z-score) (Gal6S(b1-3)GlcNAc): 0.341
